Assay results as given in the supplement of paper PMC10646978.
± gives the standard deviation.

Legend:
Details in all cases: modulator concentration 10 µM
[1] = system: RAW-Dual (murine macrophage reporter line); test: NF-kB reporter (SEAP) activity fold change vs agonist alone; higher = enhanced NF-kB activity
Outline: (§1)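 Compound reached 10 μM final in each well by pin transfer, onto RAW-Dual murine macrophage reporter cells seeded at 50 000 per well in 384-well plates. After 1 hour at 37 °C, the cells were stimulated overnight with a PRR agonist. SEAP in the supernatant was read with QUANTI-Blue at 620 nm absorbance for NF-κB, and Lucia luciferase was read with QUANTI-Luc luminescence for IRF. Each signal was turned into fold change against the mean agonist-only control on the same plate, and two replicate plates were averaged with propagated errors.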

[2] = system: RAW-Dual (murine macrophage reporter line); test: IRF reporter (Lucia luciferase) activity fold change vs agonist alone; higher = enhanced IRF activity
Outline: as §1

[3] = system: RAW-Dual (murine macrophage reporter line); test: viability score (confluency relative to resting cells, overnight) (fraction); higher = more viable, active = viable (0.7 or more)
Outline: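 Overnight exposure to 10 μM final compound was carried out on RAW-Dual macrophages in 384-well plates. IncuCyte software generated two confluency masks over all wells imaged with IncuCyte. The viability score gives confluency in relation to resting cells. A compound met the cutoff if each mask exceeded 70% of resting cells.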

[4] = agonist: CpG ODN 1826 0.5 ug/mL

Row | Structure (SMILES) | NF-kB reporter [1, 4] | NF-kB reporter ([1]; agonist: LPS 0.1 ug/mL) | NF-kB reporter ([1]; agonist: MPLA […]) | IRF reporter ([2]; agonist: 3'3'-cGAMP 10 ug/mL) | IRF reporter ([2]; agonist: LPS 0.1 ug/mL) | IRF reporter ([2]; agonist: MPLA […]) | viability score [3]
1 | CCOc1ccc(-c2cccc(NC(=O)c3c(F)cccc3F)c2)nn1 | 0.969 ± 0.043 | 1.06 ± 0.088 | 1.13 ± 0.061 | 0.861 ± 0.053 | 1.11 ± 0.21 | 1.23 ± 0.46 | 0.982 (active)
2 | COc1ccc(C=C(NC(=O)c2ccccc2)C(=O)NCCC(=O)OCc2ccccc2)cc1 | 0.996 ± 0.082 | 1.04 ± 0.096 | 0.875 ± 0.073 | 0.841 ± 0.024 | 1.4 ± 0.14 | 1.11 ± 0.22 | 1.01 (active)
3 | O=C(c1ccc(Cl)cc1)c1ccc(N2CCOCC2)c([N+](=O)[O-])c1 | 0.696 ± 0.061 | 1.04 ± 0.08 | 0.735 ± 0.044 | 1.11 ± 0.027 | 1.62 ± 0.24 | 1.41 ± 0.24 | 1 (active)
4 | Cc1ccc(CSc2nc3sc4c(c3c(=O)n2-c2ccccc2)CC(C)(C)OC4)c(C)c1 | 0.984 ± 0.093 | 1.06 ± 0.075 | 0.91 ± 0.054 | 1.05 ± 0.039 | 1.41 ± 0.12 | 1.1 ± 0.21 | 1.02 (active)
5 | O=C(C=Cc1ccc(O)cc1)c1ccc(O)cc1O | 1.33 ± 0.36 | 1.09 ± 0.054 | 1.74 ± 0.12 | 0.305 ± 0.012 | 0.966 ± 0.1 | 0.81 ± 0.13 | 0.979 (active)
6 | Cn1cc(-c2cc(CNC(=O)c3cncc(Br)c3)ccn2)cn1 | 0.92 ± 0.041 | 1.05 ± 0.1 | 1.15 ± 0.065 | 0.872 ± 0.057 | 1.1 ± 0.17 | 1.3 ± 0.41 | 0.943 (active)
7 | CCOc1cccc2sc(=NC(=O)c3ccc(S(=O)(=O)N4CCOCC4)cc3)n(C)c12 | 0.991 ± 0.31 | 1.14 ± 0.16 | 0.989 ± 0.13 | 0.97 ± 0.025 | 1.06 ± 0.14 | 1.27 ± 0.15 | 0.995 (active)
8 | CN(C)CCC(c1ccc(Br)cc1)c1ccccn1.O=C(O)/C=C\C(=O)O (stereo not drawn) | 1.07 ± 0.14 | 1.15 ± 0.27 | 0.939 ± 0.052 | 0.71 ± 0.024 | 1.17 ± 0.34 | 0.918 ± 0.086 | 1.01 (active)
9 | CC(C)NCC(O)COc1cccc2ccccc12.Cl (stereo not drawn) | 0.858 ± 0.12 | 1.05 ± 0.13 | 1.03 ± 0.06 | 0.66 ± 0.051 | 1.21 ± 0.22 | 1.12 ± 0.29 | 0.984 (active)
10 | CCC(=O)NS(=O)(=O)c1ccc(-c2c(-c3ccccc3)noc2C)cc1 | 0.921 ± 0.14 | 1.2 ± 0.26 | 0.905 ± 0.05 | 0.971 ± 0.051 | 1.47 ± 0.31 | 1.25 ± 0.1 | 0.996 (active)
11 | O=C(Cn1cnc([N+](=O)[O-])n1)Nc1cc(Oc2cccc(C(F)(F)F)c2)cc([N+](=O)[O-])c1 | 0.529 ± 0.043 | 0.806 ± 0.097 | 0.406 ± 0.043 | 0.902 ± 0.022 | 1.6 ± 0.14 | 1.51 ± 0.21 | 0.995 (active)
12 | c1ccc2sc(SCCCCSc3nc4ccccc4s3)nc2c1 | 1.11 ± 0.087 | 1.02 ± 0.1 | 0.938 ± 0.035 | 0.953 ± 0.14 | 1.06 ± 0.1 | 0.977 ± 0.17 | 0.998 (active)
13 | COc1ccc(CNCc2cccc(C(F)(F)F)c2)cc1 | 0.749 ± 0.083 | 1.04 ± 0.087 | 1.02 ± 0.045 | 1.12 ± 0.14 | 0.966 ± 0.071 | 1.37 ± 0.21 | 0.27 (inactive)
14 | O=C(O)c1ccc2c(c1)nc(Nc1cccc(Cl)c1)c1ccncc12 | 1.24 ± 0.19 | 1.35 ± 0.35 | 1.4 ± 0.34 | 0.993 ± 0.033 | 1.39 ± 0.32 | 0.832 ± 0.083 | 0.986 (active)
